ROMK mod = modulates human ROMK potassium channel activity; 130,000 tested, 2% active; Tet-inducible ROMK, thallium flux fluorescence; actives lie on both sides; P48048; B-score at 10 µM;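 active = signal ratio slope over the read window, or its plate-corrected B-score, at least 3 SD from the plate mean, either direction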;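 note: B-score of the F/F0 ratio slope over 7 to 12 s after thallium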
Target sequence (P48048 whole entry, looked up): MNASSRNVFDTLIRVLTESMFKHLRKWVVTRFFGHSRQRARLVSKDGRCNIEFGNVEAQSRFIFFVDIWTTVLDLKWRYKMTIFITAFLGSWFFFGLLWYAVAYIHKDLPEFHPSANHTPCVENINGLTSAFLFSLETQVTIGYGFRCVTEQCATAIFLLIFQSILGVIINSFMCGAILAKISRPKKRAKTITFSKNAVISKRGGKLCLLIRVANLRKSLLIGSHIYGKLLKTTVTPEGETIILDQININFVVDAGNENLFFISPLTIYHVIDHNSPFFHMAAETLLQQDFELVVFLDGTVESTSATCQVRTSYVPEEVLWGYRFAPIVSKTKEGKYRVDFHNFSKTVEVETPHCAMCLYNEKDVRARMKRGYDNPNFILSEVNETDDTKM
HCT116 bCat-KO = beta-catenin-lacking colon tumor cell growth suppression. HCT116 beta-catenin knockout viability, CellTiter-Glo, 60 h; active compounds read low. viability, % at 10 µM. 140,000 tested, 1.5% active. AID 818;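 active = viability at or under a set limit, the compound median less 4 SD, cut at about 6% in these data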;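 note: 0% = Hyamine 1622 control at 20 µM and 100% = untreated cell control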
Insulin prom inh = TRM-6 insulin promoter activity inhibition | inhibition, % at 2 µM | TRM-6 cells (human fetal islet line), insulin promoter-eGFP reporter, imaging; reporter expression induced with tamoxifen | 130,000 tested, 0.9% active;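 active = inhibition above the mean plus 3 SD, with well images judged a real hit on visual review, cut at about 60% in these data, passing the limit was not always enough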
Lmaj promast = inhibitors of Leishmania major promastigote growth. Leishmania major promastigotes, resazurin fluorescence viability. inhibition, % at 10 µM. 200,000 tested, 9% active; in the data active = inhibition above about 50%;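 note: promastigotes grown with compound for 44 hours at 28 °C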
p97 ATPase inh = human p97 ATPase inhibition | recombinant p97 ATPase, Kinase-Glo ATP luminescence, 3 h | P55072 | 220,000 tested, 0.42% active | inhibition, % at 8 µM; in the data active = inhibition above about 15%;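 note: 0% = DMSO vehicle and 100% = wells lacking enzyme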
PTEN del growth = suppresses growth of cells with PTEN deletion. viability, % at 10 µM. HCT116 PTEN-null viability, CellTiter-Glo, 60 h; active compounds read low. 140,000 tested, 1.2% active;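 active = viability at or below a set limit, 4 SD under the median of all tested compounds, cut at about 3.7% in these data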;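 note: PTEN knockout HCT116 line with beta catenin targeted HCT116 as companion control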
* = called active by the depositor. In the library only some 10% were active in any assay of this set; here they are far more common.

Results for O=C1c2ccccc2C(=O)c2c(NCCCN(CCO)CCO)cccc21 ?
ROMK mod: -1.1; Insulin prom inh: -50; Lmaj promast: 100*; p97 ATPase inh: -1

How did CCOc1ccc2c(c1)C(c1ccc(C)cc1)=NNC(c1ccc(OC)cc1)=N2 do in these assays?
ROMK mod: -0.24; HCT116 bCat-KO: 97; Lmaj promast: 36; p97 ATPase inh: -11; PTEN del growth: 77

Results for COc1cccc(C(=O)Nc2cccc(-c3nnc(-c4ccco4)o3)c2)c1 ?
ROMK mod: -1.2; HCT116 bCat-KO: 5.0*; Insulin prom inh: -30; Lmaj promast: 26; p97 ATPase inh: -2; PTEN del growth: 7

Results for COc1cccc(C2SCC(=O)N2c2ccc(Cl)cc2)c1OC (stereo unspecified) ?
ROMK mod: 0.037; HCT116 bCat-KO: 85; Insulin prom inh: -24; Lmaj promast: 67*; p97 ATPase inh: -4; PTEN del growth: 88

How did O=C(CCl)NC(=O)NC12CC3CC(CC(C3)C1)C2 do in these assays?
ROMK mod: -0.98; HCT116 bCat-KO: 17; Insulin prom inh: 58; Lmaj promast: 101*; p97 ATPase inh: 6; PTEN del growth: 20

How did COc1ccc(C2c3c4c(n(C)c3CCN2C)CCN(C)C4c2ccc(OC)cc2)cc1 (stereo unspecified) do in these assays?
HCT116 bCat-KO: 61; Insulin prom inh: 38; Lmaj promast: 3; p97 ATPase inh: 4; PTEN del growth: 71

How did CCC(Sc1nc2ccccc2s1)C(=O)Nc1cc(C)on1 (stereo unspecified) do in these assays?
HCT116 bCat-KO: 88; Insulin prom inh: -69; Lmaj promast: 67*; p97 ATPase inh: 0; PTEN del growth: 84

How did O=C(NC1CCCCC1)C(c1ccc(F)cc1)N(CCc1ccccc1)C(=O)CN1C(=O)c2ccccc2S1(=O)=O (stereo unspecified) do in these assays?
HCT116 bCat-KO: 38; Insulin prom inh: -131; Lmaj promast: 50*; p97 ATPase inh: 2; PTEN del growth: 60

Results for COc1cc(/C=C/C(=O)c2cccc([N+](=O)[O-])c2)cc(OC)c1OC ?
ROMK mod: -1.9; HCT116 bCat-KO: 2.1*; Insulin prom inh: 56; Lmaj promast: 100*; p97 ATPase inh: 0; PTEN del growth: 1.4*

What do the screens show for `OC(COCc1ccccc1)CN1CCN(c2ccccc2)CC1` (stereo unspecified)?
HCT116 bCat-KO: 98; Lmaj promast: 90*; p97 ATPase inh: -2; PTEN del growth: 97

How did CCc1ccccc1NC(=O)c1ccc(CN2CCC(Cc3ccccc3)CC2)cc1 do in these assays?
HCT116 bCat-KO: 38; Insulin prom inh: -10; Lmaj promast: 80*; p97 ATPase inh: -4; PTEN del growth: 44

How did COc1ccccc1NC(=O)CCC(=O)N/N=C(/C)c1ccc(C)cc1 do in these assays?
ROMK mod: -0.91; HCT116 bCat-KO: 96; Insulin prom inh: 10; Lmaj promast: 21; p97 ATPase inh: -4; PTEN del growth: 94

How did O=C(c1cc(-c2ccncc2)nc2ccccc12)N1CCN(c2ccc(N3CCOCC3)nn2)CC1 do in these assays?
HCT116 bCat-KO: 82; Insulin prom inh: 45; Lmaj promast: 4; p97 ATPase inh: 6; PTEN del growth: 83

How did Cc1cccc(NC(=O)N2CCN(Cc3ccccc3)CC2)c1 do in these assays?
ROMK mod: -0.41; HCT116 bCat-KO: 91; Insulin prom inh: 30; Lmaj promast: -1; p97 ATPase inh: -4; PTEN del growth: 100

How did CC(=O)C1=C(C)Nc2ncnn2C1c1ccc(Cl)cc1 (stereo unspecified) do in these assays?
HCT116 bCat-KO: 102; Insulin prom inh: 46; Lmaj promast: -2; p97 ATPase inh: 1; PTEN del growth: 103

Results for Cc1ccnc(SCC(=O)c2ccc(Br)cc2)c1C#N ?
ROMK mod: 0.29; HCT116 bCat-KO: 92; Insulin prom inh: 61*; Lmaj promast: 5; p97 ATPase inh: 4; PTEN del growth: 94

What do the screens show for `CCOc1ccc2c(c1)C(N(CCN1CCOCC1)C(=O)Nc1ccccc1)CC(C)(C)O2` (stereo unspecified)?
ROMK mod: 0.83; Insulin prom inh: 11; Lmaj promast: 27; p97 ATPase inh: 0

What do the screens show for `CCOC(=O)c1c(C)nc2sc(C(=O)Nc3ccc(C(C)=O)cc3)c(N)c2c1-c1ccc(OC)cc1`?
ROMK mod: -1.9; HCT116 bCat-KO: 57; Insulin prom inh: 37; Lmaj promast: 95*; p97 ATPase inh: -1; PTEN del growth: 48

Results for Cc1occc1C(=O)N/N=C/C1=C(N2CCOCC2)C(=C\c2ccc(Cl)cc2Cl)/CC1 ?
ROMK mod: -0.054; HCT116 bCat-KO: 72; Insulin prom inh: 4; Lmaj promast: 93*; p97 ATPase inh: 4; PTEN del growth: 70

Results for COc1ccc(CCC(=O)N2CCCSC2=Nc2ccc(C(C)=O)cc2)cc1 ?
HCT116 bCat-KO: 92; Lmaj promast: 98*; p97 ATPase inh: -1; PTEN del growth: 85
